The source of these data is PubChem BioAssay (NCATS).

The structures appear in SMILES notation. Inconclusive results are not listed. A number with no mark means an inactive call. The source made the active and inactive calls. Calls come from the whole dose curve; as a rule, active = well fitted curve in the direction sought with a large enough effect; inconclusive = small, poorly fitted or top-dose-only effect, or another doubt; inactive = no such curve, though single readings can be large; an effect the other way counts as inactive or inconclusive.

The target in assay [1] is Rap guanine nucleotide exchange factor 3 (Homo sapiens) (UniProt O95398). The assay can be described thus: Confirmatory qHTS for antagonist of cAMP-regulated guanine nucleotide exchange factor 3 (EPAC1) (AID 1645880). Note: nearly all actives have a fitted effect of over 55% in size. Note: potency is the fitted concentration of half-maximal effect. In short, it runs like this:
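Released BODIPY-GDP fluoresces less than Rap1-bound BODIPY-GDP; the signal is followed at 480/540 nm at 5-min intervals over 30 min, after 5 min at room temperature. Reactions contain 100 nM EPAC1, 250 nM RAP1B-BODIPY-GDP and 50 uM GDP; results are normalized to ATA and DMSO.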

For assay [2] the target is unchanged. The assay can be described thus: Confirmatory qHTS for agonist of cAMP-regulated guanine nucleotide exchange factor 3 (EPAC1) (AID 1645881).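 Note: EPAC1 catalysed release of BODIPY-GDP from Rap1B seen as fluorescence loss; 100% = effect of cAMP agonist control; nearly all actives have a fitted effect of over 75% in size.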
In assay [3] the target is Rap guanine nucleotide exchange factor 4 (Homo sapiens) (UniProt Q8WZA2). Description: Confirmatory qHTS for agonist of cAMP-regulated guanine nucleotide exchange factor 4 (EPAC2) (AID 1645884).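 Note: nucleotide exchange releases bodipy-GDP from Rap1 and this lowers its fluorescence; % is set by controls: 0 for no effect and ±100 for the full control effect; nearly all actives have a fitted effect of over 65% in size.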
Rap guanine nucleotide exchange factor 4 (Homo sapiens), sequence (Q8WZA2 whole entry, looked up): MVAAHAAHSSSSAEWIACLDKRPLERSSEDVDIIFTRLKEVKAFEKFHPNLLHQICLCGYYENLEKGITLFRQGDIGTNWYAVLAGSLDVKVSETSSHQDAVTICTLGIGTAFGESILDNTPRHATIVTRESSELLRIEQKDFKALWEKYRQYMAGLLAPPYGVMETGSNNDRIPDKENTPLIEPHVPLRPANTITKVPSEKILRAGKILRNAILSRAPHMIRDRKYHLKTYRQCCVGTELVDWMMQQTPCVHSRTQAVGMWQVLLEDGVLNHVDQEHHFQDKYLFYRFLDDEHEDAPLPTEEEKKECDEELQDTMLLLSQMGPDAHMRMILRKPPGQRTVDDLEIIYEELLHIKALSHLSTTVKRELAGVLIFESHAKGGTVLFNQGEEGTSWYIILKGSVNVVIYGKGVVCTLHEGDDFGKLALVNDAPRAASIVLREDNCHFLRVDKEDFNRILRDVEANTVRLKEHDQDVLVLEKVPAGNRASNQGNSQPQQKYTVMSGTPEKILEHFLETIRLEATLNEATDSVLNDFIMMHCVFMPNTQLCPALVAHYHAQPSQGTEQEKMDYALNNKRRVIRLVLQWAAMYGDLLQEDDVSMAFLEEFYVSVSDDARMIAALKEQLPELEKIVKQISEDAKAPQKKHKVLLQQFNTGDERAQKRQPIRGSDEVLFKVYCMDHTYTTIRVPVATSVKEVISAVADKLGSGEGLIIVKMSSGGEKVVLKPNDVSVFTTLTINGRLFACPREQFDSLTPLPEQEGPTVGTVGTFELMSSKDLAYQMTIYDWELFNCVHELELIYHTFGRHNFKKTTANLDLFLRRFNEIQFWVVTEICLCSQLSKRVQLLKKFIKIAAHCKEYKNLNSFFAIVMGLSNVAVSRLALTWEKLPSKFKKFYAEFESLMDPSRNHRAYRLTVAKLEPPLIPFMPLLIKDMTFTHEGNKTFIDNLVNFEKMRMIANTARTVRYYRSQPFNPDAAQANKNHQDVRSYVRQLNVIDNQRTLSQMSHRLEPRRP
Assay [4] shares this target. Description: Confirmatory qHTS for antagonist of cAMP-regulated guanine nucleotide exchange factor 4 (EPAC2) (AID 1645885; note: nearly all actives have a fitted effect of over 25% in size; note: potency is the fitted concentration of half-maximal effect). (Quantitative high-throughput screening tests each substance at several concentrations.)
Assay [5] concerns the target Rap guanine nucleotide exchange factor 3 (Homo sapiens) (UniProt O95398). Description: Counterscreen qHTS for antagonist of cAMP-regulated guanine nucleotide exchange factor 3 (EPAC1) (AID 1645888). Note: % of control where 0% means no effect. In short, it runs like this:
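Rap1B-BODIPY-GDP 250 nM + GDP 50 uM; cpds 7-pt, final 9.74 nM–152 uM (activator mode) or from 7.32 nM upwards (inhibitor mode); RT; FI 480/540 nm at 5 and 30 min, then ± cAMP, reread.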
Background: A counterscreen serves to expose hits that act by an unwanted route or on another target.

Rap guanine nucleotide exchange factor 3 (Homo sapiens), sequence (O95398 whole entry, looked up): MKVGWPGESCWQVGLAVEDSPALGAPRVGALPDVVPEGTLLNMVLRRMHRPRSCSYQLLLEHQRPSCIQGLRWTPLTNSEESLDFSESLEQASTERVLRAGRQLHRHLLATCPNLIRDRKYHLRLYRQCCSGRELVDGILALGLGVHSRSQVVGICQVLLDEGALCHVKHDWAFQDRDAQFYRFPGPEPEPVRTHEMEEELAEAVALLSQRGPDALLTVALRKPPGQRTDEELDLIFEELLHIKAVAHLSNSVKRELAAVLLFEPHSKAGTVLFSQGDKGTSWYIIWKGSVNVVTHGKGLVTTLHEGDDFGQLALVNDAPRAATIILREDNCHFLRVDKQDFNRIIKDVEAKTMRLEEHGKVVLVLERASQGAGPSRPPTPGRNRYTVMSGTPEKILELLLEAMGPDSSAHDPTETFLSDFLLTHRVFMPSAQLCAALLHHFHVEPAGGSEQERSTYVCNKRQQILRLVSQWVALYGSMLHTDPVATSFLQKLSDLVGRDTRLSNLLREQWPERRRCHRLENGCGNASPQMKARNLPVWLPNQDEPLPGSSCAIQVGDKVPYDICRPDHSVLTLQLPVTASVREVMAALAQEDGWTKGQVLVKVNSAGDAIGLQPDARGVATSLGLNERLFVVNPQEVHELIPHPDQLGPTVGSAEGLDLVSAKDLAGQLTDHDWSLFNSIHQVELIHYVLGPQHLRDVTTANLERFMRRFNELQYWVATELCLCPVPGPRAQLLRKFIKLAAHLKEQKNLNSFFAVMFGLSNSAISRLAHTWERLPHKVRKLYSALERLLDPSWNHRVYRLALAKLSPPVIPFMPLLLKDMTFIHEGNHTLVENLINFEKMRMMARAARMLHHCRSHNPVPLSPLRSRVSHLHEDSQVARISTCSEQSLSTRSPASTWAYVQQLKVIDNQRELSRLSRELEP

In the case of `O=C1C[C@H]2C=CCc3cccc(c32)CN1Cc1ccc(Cl)cc1`, the Potency result in assay [1], in assay [2] and in assay [3] was “inactive” in each case. In addition, the Potency in assay [4] is 44.1 µM (active).

As to `CC(C(=O)Nc1ccccc1C(F)(F)F)n1nc(-c2ccccc2)c2c(c1=O)CCCC2` (stereo unspecified), the Potency entry in assay [1], in assay [2], in assay [3] and in assay [4] was “inactive” in each case.

Consider `CN(C)c1ccc(/C=C/C=C/c2ccnc3ccccc23)cc1`, for which the Potency entry in assay [1], in assay [2], in assay [3] and in assay [4] was “inactive” each time.

Consider `CC[C@H]1c2[nH]c3ccc(C(C)C)cc3c2[C@@H]2CCN3C(=O)CCC[C@H]1[C@H]23`, for which the Potency result in assay [1], in assay [2], in assay [3] and in assay [4] was “inactive” in each case.

Take `COC(=O)C(Cc1ccc(O)cc1)NC(=O)CCc1nc2ccccc2s1` (stereo unspecified): the Potency result in assay [1], in assay [2], in assay [3] and in assay [4] was “inactive” in each case.

For the molecule `CN(C)c1ccc(/C=C/c2ccnc3ccc(F)cc23)cc1`, the Potency result in assay [1], in assay [2], in assay [3] and in assay [4] was “inactive” throughout.

With `COc1cc(C(=O)N(Cc2cc3ccc(C)cc3nc2N(C)C)C2CC2)cc(OC)c1OC`, the Potency result in assay [1], in assay [2] and in assay [3] was “inactive” in each case. Also, the Potency in assay [4] was 17.5 µM (active).

In the case of `COc1ccc(C(C[N+](=O)[O-])c2c(C)cc3ccccn23)c(OC)c1` (stereo unspecified), the Potency entry in assay [1], in assay [2] and in assay [4] was “inactive” throughout. Also, in assay [3], the activation was 7.09% [at 17.1 µM, percent relative to cAMP agonist control].

Take `CN(C)CCNC(=O)c1cccc(-c2cnc3c(NC=O)cc(-c4cccc(C(F)(F)F)c4)cn23)c1`: the Potency entry in assay [1], in assay [2], in assay [3] and in assay [4] was “inactive” each time.

Consider `CCCCN(C(=O)c1cccc2c(=O)c(C)c(-c3ccccc3)oc12)c1ccccc1`, for which the Potency entry in assay [1], in assay [2] and in assay [4] was “inactive” each time. The activation in assay [3] is 8.49% [at 17.1 µM, percent relative to cAMP agonist control].

As to `O=C(C[n+]1cccc2cc(Cl)ccc21)c1ccc(Br)cc1`, the Potency entry in assay [1], in assay [2], in assay [3] and in assay [4] was “inactive” in each case.

Consider `Cc1cc(N(C)C)cc(C)c1/C=C/c1ccnc2ccccc12`, for which the Potency entry in assay [1], in assay [2] and in assay [3] was “inactive” throughout. The Potency in assay [4] is 13.9 µM (active).

Regarding `CN(Cc1cccc2ncccc12)C(=O)c1cnn(-c2nccc(-c3ccccc3F)n2)c1C1CC1`, the Potency entry in assay [1], in assay [2] and in assay [3] was “inactive” in each case. The Potency in assay [4] is 15.6 µM (active).

On to `COc1ccc(NC(=O)Cn2c(SCc3cc(C)ccc3C)nc3ccncc32)c(OC)c1OC`, for which the Potency result in assay [1], in assay [2] and in assay [3] was “inactive” throughout. Also, the outcome in assay [4] was “inactive [at 12.7 µM]”.

On to `Nc1ccn(C2C=CC(CO)O2)c(=O)n1` (stereo unspecified), for which the Potency result in assay [1], in assay [2], in assay [3] and in assay [4] was “inactive” throughout.

On to `COCCCn1c(-c2ccccc2)nc2ccccc2c1=O`, for which the Potency entry in assay [1], in assay [2], in assay [3] and in assay [4] was “inactive” each time.

For the molecule `CN(C)c1ccc(/C=C/c2ccnc3ccc4ccccc4c23)cc1`, the Potency was 49.8 µM (active) in assay [1] and 55.5 µM (active) in assay [4]. For the same molecule, the Potency entry in assay [2] and in assay [3] was “inactive” in each case.

Regarding `Cc1ccc(C)c(N2CCN(C(=O)CCc3nc(-c4ccc(Cl)cc4)no3)CC2)c1`, the Potency result in assay [1], in assay [2], in assay [3] and in assay [4] was “inactive” each time.

Turning to `Cc1cc(-c2cc(F)cc3c2OC(CNC(=O)CCn2cncn2)C3)ccc1F` (stereo unspecified), the Potency entry in assay [1], in assay [2], in assay [3] and in assay [4] was “inactive” each time.

For the molecule `Fc1ccccc1N1CCN(c2ncnc3onc(-c4ccc(Cl)cc4)c23)CC1`, the Potency result in assay [1], in assay [2], in assay [3] and in assay [4] was “inactive” throughout.

`Cn1cccc1-c1cc(C(=O)N/N=C/c2ccc(F)cc2)[nH]n1`: the Potency entry in assay [1], in assay [2] and in assay [4] was “inactive” in each case. Also, in assay [3], the activation was -2.5% [at 17.1 µM, percent relative to cAMP agonist control].

As for `c1ccc2c(N3CCCCCC3)nc(CN3CCCCC3c3nccs3)nc2c1` (stereo unspecified), the Potency entry in assay [1], in assay [2] and in assay [3] was “inactive” each time. In assay [4], the Potency is 13.9 µM (active).

As for `CC(C)C[C@@H](COc1ccccc1)N1CCN(Cc2ccccc2)CCC1=O`, the Potency result in assay [1], in assay [2] and in assay [3] was “inactive” throughout. Besides, the Potency in assay [4] was 62.2 µM (active).

In the case of `CC(C)CC1C(=O)N(Cc2cn(CCC3OCCCO3)nn2)CCS(=O)(=O)N1Cc1ccc(-c2ccc(F)cc2)cc1` (stereo unspecified), the Potency result in assay [1], in assay [2], in assay [3] and in assay [4] was “inactive” throughout.

Consider `O=C(C[N+]12CN3CN(CN(C3)C1)C2)c1ccc(I)cc1`, for which the Potency result in assay [1], in assay [2], in assay [3] and in assay [4] was “inactive” throughout.

As for `N#Cc1cc(NC(=O)c2ccc(Cl)cc2)ccc1Sc1ccccc1`, the Potency entry in assay [1], in assay [2], in assay [3] and in assay [4] was “inactive” in each case.

Turning to `COc1ccc(-c2[nH]c(-c3ccc(SC)cc3)nc2SCC(=O)Nc2nccs2)cc1`, the Potency in assay [1] was 84.9 µM (active). The Potency result in assay [2], in assay [3] and in assay [4] was “inactive” throughout.

As to `Cc1cc(NC(=O)CSc2nc(-c3ccccc3)nc3c2c(=O)n(C)c(=O)n3C)no1`, the Potency result in assay [1], in assay [2] and in assay [4] was “inactive” each time. Also, in assay [3], the activation was 0% [at 17.1 µM, percent relative to cAMP agonist control].

For the molecule `Cc1ccc(S(=O)(=O)N2[C@@H](c3ccc(C(C)(C)C)cc3)C(C(=O)O)=CC[C@H]2c2ccc(C(C)C)cc2)cc1`, the Potency in assay [1] was 19 µM (active). Besides, the Potency result in assay [2], in assay [3] and in assay [4] was “inactive” each time.

Turning to `CC(=O)Nc1ccc(S(=O)(=O)NCCC(=O)Nc2cc(C)ccn2)cc1`, the Potency result in assay [1], in assay [2], in assay [3], in assay [4] and in assay [5] was “inactive” throughout.

On to `COC(=O)c1cc(NC(=O)CC2C(=O)OCCN2Cc2ccccc2)cc(C(=O)OC)c1` (stereo unspecified), for which the Potency entry in assay [1], in assay [2], in assay [3], in assay [4] and in assay [5] was “inactive” each time.
